# In the library only some 9.2% were active in any assay of this set; here they are far more common.
# FLuc counter – firefly luciferase modulation, counter-screen for miR-21 project | purified FLuc, Km substrates, luminescence inhibition | AID 588342 | 360,000 compounds, 6.9% hits | Potency, µM (titrated, usually from 57.5 µM), without a hit: top-dose activity change, negative = inhibition, most hits filed as inhibitors;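 further: plate controls were vehicle for no effect and reference inhibitor for full effect; nearly all actives have a fitted effect of over 55% in size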
# Target sequence (P08659 whole entry, looked up): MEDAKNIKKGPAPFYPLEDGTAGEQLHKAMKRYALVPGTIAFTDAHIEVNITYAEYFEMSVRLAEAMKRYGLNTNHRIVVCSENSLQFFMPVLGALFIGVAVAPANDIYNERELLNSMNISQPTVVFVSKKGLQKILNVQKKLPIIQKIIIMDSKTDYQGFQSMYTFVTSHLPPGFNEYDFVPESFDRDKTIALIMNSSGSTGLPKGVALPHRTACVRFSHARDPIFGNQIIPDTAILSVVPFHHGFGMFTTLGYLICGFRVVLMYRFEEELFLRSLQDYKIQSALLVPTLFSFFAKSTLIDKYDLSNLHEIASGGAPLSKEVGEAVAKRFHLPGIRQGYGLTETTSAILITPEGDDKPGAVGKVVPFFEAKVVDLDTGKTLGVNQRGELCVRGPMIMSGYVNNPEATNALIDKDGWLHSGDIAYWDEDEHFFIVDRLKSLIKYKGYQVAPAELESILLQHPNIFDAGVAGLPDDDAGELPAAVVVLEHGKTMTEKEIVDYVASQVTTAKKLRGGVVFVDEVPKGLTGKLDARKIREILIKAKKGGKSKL
#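 Biochemical qHTS of compounds, final roughly 60 µM downward over six points, against 10 nM purified firefly luciferase using Km concentrations of substrates (10 uM D-luciferin, 10 uM ATP) in Tris acetate pH 7.5 buffer; luminescence output.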
# Rab9 promoter act – Rab9 promoter activation | Huh7 Rab9 promoter-luciferase reporter, luminescence, 24 h | Potency, µM (series often up to 9.22 µM), inactives show at the highest dose activation, negative = inhibition, actives largely listed as activators | 320,000 compounds, 2.8% hits | AID 485297; further: % of control where 0% means no effect; nearly all actives have a fitted effect of over 60% in size
#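 Luminescence read-out: Huh7 cells stably expressing Rab9-luciferase, treated 24 h with compound at 37 °C, then lysed with luciferase reagent for 10 min at ambient before reading.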
# ELG1 genotox – genotoxicity induction in ELG1-luciferase HEK293T cells. HEK293T ELG1-luciferase reporter, luminescence, 16 h. Potency, µM (series often up to 46 µM), for inactives: top-dose activity change, positive = activation, hits mostly activators. 330,000 compounds, 1.3% hits. AID 504466; further: % of control where 0% means no effect; nearly all actives have a fitted effect of over 60% in size
#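 ELG1-luciferase HEK293T cells, 2,000/well; compound pinned in; 16 hr, 37 °C, 5% CO2; ONE-Glo, 30 min RT; luminescence on CCD imager.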
# SMN2 splice up – SMN2 splice variant enhancement; HEK293 SMN2-luciferase splicing reporter, luminescence, 30-36 h; Potency, µM (top dose mostly 46.1 µM), for the others: at the highest dose activity change, positive = activation, usual class: activators; 210,000 compounds, 2.8% hits; further: % of control where 0% means no effect; nearly all actives have a fitted effect of over 55% in size
#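 HEK293 cells carry an SMN2 minigene-luciferase reporter in which exon 7 inclusion puts luciferase in frame. Cells were seeded at 2000 cells/well, attached for 10-12 hours, then exposed to compounds for 30-36 hours at 37C before ONE-Glo luminescence.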
# ELG1 repair inh – blocks ELG1-dependent DNA repair in HEK293T cells. HEK293T ELG1-luciferase reporter, luminescence, 16 h; DNA damage induced by 5-fluorouridine. Potency, µM (doses to about 46.1 µM), for the others: top-dose activity change, negative = inhibition, hits mostly inhibitors. 330,000 compounds, 2.3% hits. AID 504467; further: on the % scale 0 is the no-effect control and ±100 the full control effect; nearly all actives have a fitted effect of over 55% in size
#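 Reporter activity after DNA damage by 5-fluorouridine is monitored. Compound-treated cells incubate 16 hr at 37 °C, then ONE-Glo is added for 30 min before luminescence reading.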
# NPC1 prom act – activators of NPC1 promoter | Huh7 NPC1 promoter luciferase reporter, 24 h | Potency, µM (top dose mostly 9.22 µM), for inactives: top-dose activation, most hits filed as activators | 320,000 compounds, 2.4% hits | AID 485313; further: % of control where 0% means no effect; nearly all actives have a fitted effect of over 60% in size
#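 Readout is luciferase luminescence, reflecting NPC1 promoter activation in stably transfected Huh7 cells after 24 h compound exposure at 37 °C in reduced-serum medium with 10% FBS.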
# Starred values were filed as active, the others as inactive; ? = inconclusive; nt = no result given; [ ] = dose if it differs, or a comment. The call rests on the fitted dose curve; in most records, active means well fitted curve in the direction sought with a large enough effect; inconclusive means small, poorly fitted or top-dose-only effect, or another doubt; inactive means no such curve, though single readings can be large; an effect the other way counts as inactive or inconclusive. Potency means the concentration at half of the fitted maximal effect.
SMILES,FLuc counter,Rab9 promoter act,ELG1 genotox,SMN2 splice up,ELG1 repair inh,NPC1 prom act
O=C(Cc1c(F)cccc1Cl)Nc1cc(S(=O)(=O)N2CCCCC2)ccc1N1CCOCC1,-11.6%,2.3%,-4.4%,nt,18.3µM*,-1.5%
CN(C)c1ccc(C(=O)NCC2CCCO2)cc1 (stereo not given),?,27.9%,?,25.1µM*,?,?
Cc1ccc(N2CC(C(=O)Nc3ccc(Br)cc3)CC2=O)cc1 (stereo not given),-2.5%,nt,nt,nt,nt,nt
Cc1cccc(NC(=O)CSc2nc(=O)n(CCN3CCOCC3)c3c2CCC3)c1,1.4%,nt,nt,nt,nt,nt
CN(Cc1ccc(-n2cccn2)cc1)C(=O)c1cnn2c1NC(c1ccco1)CC2C(F)(F)F (stereo not given),14.5%,-45.2%,-16.2%,-45.3%,10.3µM*,-2.5%
O=C(Nc1ccc(N2CCN(C(=O)c3cccs3)CC2)c(Cl)c1)c1cccnc1,-3.7%,-7.4%,-14.4%,-26.5%,6.51µM*,-0.2%
Cn1c(=NC(=O)c2ccccc2[N+](=O)[O-])sc2cc(S(C)(=O)=O)ccc21,0.536µM*,0.562µM*,8.2µM*,2.24µM*,?,0.355µM*
O=C1/C(=C\Nc2ccc(OC(F)(F)F)cc2)CCN1c1ncccn1,?,2.51µM*,9.2µM*,17.2%,?,?
COc1ccc(-c2nc3ccccn3c2CN2CCN(c3ccccc3F)CC2)cc1,16.9µM*,2.3%,-5.0%,5.2%,?,0.8%
CC1=C(C(=O)Nc2ccc(C)cc2C)C(C(C)C)n2nc(SCc3ccccc3Cl)nc2N1 (stereo not given),0.2%,nt,nt,-9.0%,nt,nt
COc1ccc(CNC(=O)C[C@H]2C[C@H](C(=O)N3CCCCC3)[C@@]3(C)c4[nH]c5cc(-c6ccco6)ccc5c4CCN3C2=O)cc1OC,nt,nt,-10.3%,nt,20.6µM*,nt
CCOC(=O)N1CCC(NC(=O)c2ccc3c(c2)N(Cc2ccc(F)cc2)CCS3)CC1,0.8%,-0.3%,-27.0%,-45.5%,18.4µM*,-4.1%
COc1cccc(NC(=O)C2=COCCO2)c1,?,3.16µM*,?,nt,?,?
O=C(Nc1ccc(NC(=O)c2ccco2)cc1)c1ccc2c(c1)OCCO2,?,-17.0%,?,6.8%,?,-4.5%
COc1ccc(-n2c(SCc3ccccc3F)nc3c([nH]c4ccccc43)c2=O)cc1,0.4%,nt,nt,nt,nt,nt
CCCOc1ccc(Nc2nc(SC)ncc2C(=O)OCC)cc1,6.2%,nt,nt,nt,nt,nt
CC(=O)c1ccc(NC(=O)CSc2nccn2CCc2ccccc2)cc1,13.5µM*,?,?,14.8%,?,?
COC(=O)c1ccc(NC(=O)CC2C(=O)N(c3ccc(C)cc3)C(=O)N2Cc2ccc(OC)cc2)cc1 (stereo not given),-11.9%,nt,nt,nt,nt,nt
O=C(Nc1ccc(O)cc1)c1ccc2c(c1)C(=O)N(Cc1ccccc1)C2=O,2.3%,-0.9%,0.6%,nt,-8.4%,-8.9%
CC(=O)N1CCN(c2ccc(NC(=O)c3ccc(Br)o3)cc2Cl)CC1,?,19.9%,-4.0%,20.9%,?,12.8%
CSCCC(=O)N1CCCC(CO)(CCCc2ccccc2)C1 (stereo not given),2.2%,0.9%,0.5%,nt,-3.9%,2.1%
CC(=O)c1cccc(NC(=O)c2ccc3c(c2)CCCC3)c1,1.35µM*,3.98µM*,13.6%[9.26 µM],nt,?,2.51µM*
COc1cc(/C=C/c2cc(C(=O)O)c3ccccc3n2)cc(OC)c1O,9.53µM*,-8.6%,-0.1%,7.0%,10.2%,-0.2%
O=C(CSc1ccc(Cl)cc1)Nc1ncccn1,-9.8%,12.6%,3.0%,1.8%,?,5.6%
NC(=O)C1Cc2ccccc2CN1S(=O)(=O)c1ccc(Cl)s1 (stereo not given),-1.5%,3.9%,-0.8%,nt,-3.2%,-2.1%
SMILES,FLuc counter,Rab9 promoter act,ELG1 genotox,SMN2 splice up,ELG1 repair inh,NPC1 prom act
CCN(CC)S(=O)(=O)c1cc(NC(=O)C2Cc3ccccc3C(=O)O2)ccc1C (stereo not given),16.9µM*,?,0.0%,nt,?,?
O=C(Nc1ccccn1)c1cc(-c2cccc(Cl)c2)nc2ccccc12,-16.8%,-4.1%,-15.3%,-7.1%,18.3µM*,-2.4%
CCC(C(=O)N1CCN(c2cc(Cl)ccc2C)CC1)n1nc(C)n2c(cc3occc32)c1=O (stereo not given),4.8%,nt,nt,-60.3%,nt,nt
CC(=O)N1CCN(C(=O)c2ccc(NS(=O)(=O)c3ccc4c(c3)OCCO4)cc2)CC1,3.5%,1.2%,-1.2%,nt,-3.7%,-1.5%
N#Cc1ccc(NCC(=O)Nc2ccc3c(c2)OCCO3)cc1,?,0.5%,0.4%,-9.9%,7.3%,-3.8%
Cc1nc(Cl)sc1C(=O)Nc1ccc(Cl)cc1,15.1µM*,1.1%,2.9%,-8.5%,?,-2.3%
O=c1c2cc(Cl)ccc2nc(-c2ccc([N+](=O)[O-])cc2)n1O,?,0.7%,-9.6%,-42.0%,18.3µM*,-4.9%
Cc1ccc(C(=O)Oc2cccc(-n3cnnn3)c2)cc1,?,-4.4%,?,-0.1%,?,1.0%
COC(=O)c1nc(NNC(=O)c2ccccc2)sc1-c1ccccc1,-2.2%,-11.6%,13.2%,nt,?,-1.2%
CCn1c(/C=N/n2cnnc2)nc2ccccc21,-0.4%,8.9%,-0.3%,-22.2%,-0.3%,0.3%
COc1cccc(-c2cc(C(=O)Nc3cccnc3)no2)c1,1.35µM*,-1.4%,?,-8.0%,?,-1.8%
O=C(NC(=S)Nc1cccc(O)c1)c1ccco1,10.7µM*,?,?,nt,?,?
O=C(c1ccco1)N1CCN(C(=S)Nc2ccccc2C(F)(F)F)CC1,-0.8%,1.0%,-12.0%,nt,20.6µM*,1.0%
Fc1ccccc1CSc1nc2ccccc2[nH]1,2.39µM*,1.26µM*,?,5.62µM*,?,1.78µM*
O=c1[nH]nc(-c2ccc(F)cc2)cc1-c1ccccc1,1.4%,1.0%,5.6%,nt,0.4%,2.5%
Cc1ccc(CSc2nnc(C)c(=O)[nH]2)cc1,16.9µM*,-1.9%,11.3%,-6.1%,?,-7.6%
Cc1nc(NC(=O)c2ccco2)sc1-c1csc(Nc2ccc(Cl)cc2)n1,10.7µM*,4.3%,-9.7%,-26.8%,18.4µM*,-1.6%
COc1cc(/C=C2/SC(=S)N(C)C2=O)ccc1OC(=O)c1ccco1,-15.3%,-11.2%,10.3%,13.0%,?,12.5%
O=C(COC(=O)c1ccccn1)c1cccc(Br)c1,19µM*,-4.6%,-0.8%,nt,1.5%,?
O=C(NCCc1ccccc1)c1nc(-c2cccs2)no1,13.5µM*,5.62µM*,?,14.1µM*,?,?
Cc1ccc(NC(=S)NC(=O)c2ccccc2)cc1NC(=S)NC(=O)c1ccccc1,-17.2%,1.78µM*,?,nt,?,?
O=C(/C=C/c1ccccc1Cl)c1ccc[nH]1,7.57µM*,26.7%,?,19.1%,?,9.6%
COc1ccccc1N1CCN(C(=O)c2cc(-c3ccccc3O)on2)CC1,-9.6%,2.8%,22.4%,-7.6%,28.3%,12.1%
Cc1ccc(CNC(=O)CN(C)S(=O)(=O)c2ccc3c(c2)c(=O)n(C)c(=O)n3C)cc1,-4.9%,nt,nt,5.0%,nt,nt

# Assay outcomes: PubChem BioAssay, National Center for Advancing Translational Sciences (NCATS)
